Holding throughout (test): Primary qHTS to identify gynecologic anti-cancer compounds using libraries of approved drugs and bioactive compounds (AID 1345084); note: nearly all actives have a fitted effect of over 55% in size
In general terms: In qHTS, concentration-response curves come from the screen itself.

For one assay, the system named is CAOV3. Conditions: Gynecologic cancer cell panel viability, ATPlite luminescence, 48 h; series mostly up to 57.5 µM. A digest of the protocol:
(§1)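 Cell viability after 48 h drug treatment, ATPlite luminescence readout; five doses.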
On the technique in general: In ATP-based viability assays light output follows the ATP content of the culture.

For a further assay, the system named is CASKI. Conditions: Gynecologic cancer cell panel viability, ATPlite luminescence, 48 h; series mostly up to 57.5 µM. Put shortly:
as §1

The next assay concerns Es-2. Conditions: Gynecologic cancer cell panel viability, ATPlite luminescence, 48 h; series mostly up to 57.5 µM. A digest of the protocol: as §1
The next assay concerns HeLa. Conditions: Gynecologic cancer cell panel viability, ATPlite luminescence, 48 h; series mostly up to 57.5 µM. A digest of the protocol:
as §1

The subject of the next assay is Hek293T. Conditions: Gynecologic cancer cell panel viability, ATPlite luminescence, 48 h, control line for the selectivity index; series mostly up to 57.5 µM. A digest of the protocol: as §1
A further assay deals with JEG-3. The note with it: Gynecologic cancer cell panel viability, ATPlite luminescence, 48 h; series mostly up to 57.5 µM. A digest of the protocol:
as §1

Inconclusive results are not listed. Values without a mark were called inactive. Active and inactive are the calls of the source. Calls come from the whole dose curve; as a rule, active = well fitted cell-killing curve with a large enough effect; inconclusive = small, poorly fitted or top-dose-only effect, or effect the other way; inactive = flat fitted curve, though single readings scatter.
% is set by controls: 0 for no effect and ±100 for the full control effect; potency is the fitted concentration of half-maximal effect.

`C=CC(=O)Nc1cc(-n2c(=O)ccc3cnc4ccc(-c5ccc(NS(C)(=O)=O)cc5)cc4c32)ccc1C`: the Potency result in the assay with CAOV3, in the assay with CASKI, with Es-2, in the assay on HeLa, in the assay on Hek293T and in the assay on JEG-3 was “inactive” in each case.
For `CCc1c[nH]c2ncnc(N3CC[C@](N)(CNC(=O)c4ccc(F)cc4F)C3)c12`, the Potency entry in the assay on CAOV3, with CASKI, in the assay on Es-2, with HeLa and in the assay on JEG-3 was “inactive” in each case. The Potency with Hek293T was 1.41 µM (active).
Consider `Cc1c[nH]c2ncnc(N3CCC(CN)(C(=O)Nc4cccc(OC(=O)N(C)C)c4)CC3)c12`, for which the Potency entry with CAOV3, with CASKI, in the assay with Es-2, with HeLa and with JEG-3 was “inactive” each time.
In the case of `Cc1cc2c(c(=O)o1)C=C1CC[C@H]([C@H](C)Cn3cnc(=N)c4[nH]cnc43)C[C@@H]1O2`, the Potency entry with CAOV3, in the assay with CASKI, in the assay with Es-2, in the assay with HeLa, in the assay with Hek293T and with JEG-3 was “inactive” in each case.
As to `Cc1ccc(-c2cn3c4c(sc3n2)CCCC4)cc1`, the Potency with CAOV3 is 10 µM (active); with CASKI it was 17.8 µM (active); in the assay with Es-2, 11.2 µM (active); in the assay with HeLa, 12.6 µM (active); in the assay on Hek293T, 12.6 µM (active).
Consider `CC(=O)NC(C(=O)O[C@H]1CCC(C)(C)[C@@H]2CC=C3C(=O)OCC3(O)[C@@]12C)C(C)C` (stereo partly specified), for which the Potency result with CAOV3, in the assay on CASKI, with Es-2, in the assay on HeLa, in the assay on Hek293T and in the assay with JEG-3 was “inactive” in each case.
As to `C/C=C(\C)C(=O)OC1C(C)C2(O)C(C=C(CO)CC3(O)C(=O)C(C)=CC32)C2C(C)(C)C12OC(C)=O` (stereo unspecified), the Potency result with CAOV3, in the assay on CASKI, in the assay with HeLa, with Hek293T and with JEG-3 was “inactive” in each case. In addition, the Potency in the assay on Es-2 is 0.224 µM (active).
On to `C[C@H]1[C@H](/C=C/c2ccc(-c3ccccc3C#N)cn2)[C@@H]2[C@@H](C)OC(=O)[C@@H]2C[C@@H]1C`, for which the Potency entry in the assay on CAOV3 was “inactive”.
Consider `CCCCc1c(-c2ccc(OC)cc2)[nH]c2nccnc12`, for which the Potency result in the assay with CAOV3, with CASKI, with Es-2, in the assay on HeLa, with Hek293T and in the assay on JEG-3 was “inactive” throughout.
`CCN(CCNC(=O)Nc1ccccc1Br)c1cccc(C)c1`: the Potency entry with CAOV3, in the assay with CASKI, with Es-2, with HeLa and in the assay on Hek293T was “inactive” each time.
For `COc1cc(CCO)ccc1O[C@@H]1O[C@H](CO)[C@@H](O)[C@H](O)[C@H]1O`, the Potency result with CAOV3 is “inactive”.
For the compound `CC(C)(C)c1ccc(NC(=O)N2CCN(c3ncccc3Cl)CC2)cc1`, the Potency result in the assay on CAOV3, in the assay on CASKI, with Es-2, in the assay with HeLa and in the assay with JEG-3 was “inactive” in each case.
Take `C/C=C(\C)C(=O)O[C@@H]1[C@@H](C)[C@]2(O)[C@@H]3C=C(C)C(=O)[C@H]3CC(CO)=C[C@H]2C2C(C)(C)[C@@]21OC(=O)C(C)CC` (stereo partly specified): the Potency result with CAOV3, with CASKI, with HeLa and in the assay with Hek293T was “inactive” throughout. Also, the Potency in the assay with Es-2 was 0.355 µM (active).
For the compound `COc1cccc(OCCCN)c1-c1cc(Nc2cnc(C#N)cn2)n[nH]1`, the Potency with CAOV3 was 14.1 µM (active). In the assay with CASKI, the Potency entry was “inactive”.
The like results for `CC1(C)CC[C@]2(C(=O)O)CC[C@]3(C)C(=CCC4[C@@]5(C)C[C@@H](O)[C@H](O)C(CO)(CO)C5CC[C@]43C)C2[C@@H]1O` (stereo partly specified) were, in that order, “inactive” and “inactive”.
Take `COc1ccc(CN2CCN(C(=O)CCNC(=O)c3ccc(C(C)(C)C)cc3)CC2)cc1`: the Potency result in the assay on CAOV3, in the assay on CASKI, in the assay with Es-2, with HeLa and with JEG-3 was “inactive” in each case.
Turning to `COc1cc2c(NC3CCN(C(C)C)CC3)nc(N3CCC(F)(F)CC3)nc2cc1OCCCN1CCCC1`, the Potency was 8.91 µM (active) in the assay with CAOV3, 31.6 µM (active) in the assay with CASKI and 22.4 µM (active) in the assay on JEG-3.
Regarding `CC(C)S(=O)(=O)NC[C@@H]1CC(c2ccc(N3CCCC3)c(F)c2)=NO1`, the Potency entry in the assay on CAOV3, in the assay on CASKI, in the assay with Es-2, in the assay on HeLa and with JEG-3 was “inactive” throughout.
On to `Cn1cc(-c2cnn3c(N)c(Br)c(C4CCCNC4)nc23)cn1` (stereo unspecified), for which the Potency result in the assay on CAOV3, in the assay on CASKI and in the assay on JEG-3 was “inactive” each time.
On to `Cc1ccc(S(=O)(=O)NCc2ccc(C(=O)NCCN(Cc3ccccc3)C(C)C)cc2)cc1`, for which the Potency result with CAOV3, in the assay on CASKI, with HeLa, in the assay on Hek293T and in the assay on JEG-3 was “inactive” each time.
As to `C=C1C(=O)O[C@@H]2C3C(=C(C)[C@@H](O)[C@@H](OC(=O)/C(=C/C)COC(C)=O)[C@@H]12)C(=O)[C@H]1O[C@@]31C` (stereo partly specified), the Potency was 8.91 µM (active) in the assay with CAOV3, 8.91 µM (active) in the assay with Es-2 and 7.94 µM (active) in the assay on Hek293T. In the assay on HeLa, the Potency entry is “inactive”.
On to `COC1C(O)C(OC2CCC3(C)C(CCC45CCC6C7(COC(=O)C7)OC4(O)C6(C)CCC35)C2)OC(C)C1OC1OC(CO)C(OC2OC(CO)C(O)C(O)C2O)C(O)C1O` (stereo unspecified), for which the activity change, negative = cytotoxicity in the assay with CAOV3 was 5.13% [at 11.6 µM]; in the assay with CASKI, 22.8% [at 11.6 µM]; with HeLa, -19.8% [at 11.6 µM].
For `C=C1C(=O)OC2C(OC(=O)C=C(C)C)C(C)=C3C(=O)C=C(C)C3C(O)C12` (stereo unspecified), in the assay on CAOV3, the Potency was 11.2 µM (active). Further, the Potency entry in the assay with CASKI and with HeLa was “inactive” each time.
For `COc1ccc(Cl)c(Nc2ncnc3cc(OCC4CCN(C)CC4)c(OC)cc23)c1`, the Potency in the assay with CAOV3 is 8.91 µM (active). The Potency entry in the assay on Es-2, in the assay with HeLa, in the assay on Hek293T and in the assay on JEG-3 was “inactive” each time.
In the case of `C=C1CC2OC(=O)C(COC)C2C(OC(=O)/C(C)=C\C)CC2(C)OC1=CC2=O` (stereo unspecified), the Potency result in the assay on CAOV3, in the assay with CASKI, with HeLa and with JEG-3 was “inactive” throughout.
Regarding `Cc1c(NC(=O)OCC2COCCN2)cn2ncnc(Nc3ccc4c(cnn4Cc4cccc(F)c4)c3)c12` (stereo unspecified), the Potency entry with CAOV3, in the assay on Es-2, in the assay with HeLa and with Hek293T was “inactive” in each case.

For the origin of these results see PubChem BioAssay (NCATS).
